Assay [1] is described as follows: resazurin metabolic signal in HepG2 cells – cell-based, resazurin fluorescence, 24 h, PK04 Diversity Set, profiling panel (AID 1172). Also: test concentration not given here. As to conditions: HepG2 viability, higher = more signal.
The nature of assay [2]: budding yeast growth changes without added modifier – OD600, strain BY4716, 24 h, basal condition, primary screen (AID 1173). As to conditions: S. cerevisiae BY4716 growth, OD600, 24 h; higher = more signal, called active from +8 up or from −8 down.
Assay [3] in a line: viability profiling in MM1S myeloma cells – cell-based, resazurin fluorescence, basal, 24 h, PK04 Diversity Set, profiling panel (AID 1174). Also: test concentration not given here. The note with it: higher = more signal, called active from +8 up or from −8 down. (In general: Resazurin is reduced to fluorescent resorufin, in cell work by metabolically active cells.)
Assay [4] concerns the target Dihydroorotate dehydrogenase (quinone), mitochondrial (Plasmodium falciparum (isolate 3D7)) (UniProt Q08210). In words: inhibition of P. falciparum DHODH – biochemical, C-terminal His tag, absorbance 600 nm, primary screen (AID 1175).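 Also: recombinant parasite enzyme with a five histidine tag at its C terminus; test concentration not given here.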 The note with it: PfDHODH enzyme, DCIP absorbance 600 nm; higher = more signal, called active from +8 up or from −8 down.
Assay [5] is described as follows: inhibition of PAO1 biofilm formation – strain PAO1, LB-PBS medium, absorbance 600 nm, primary screen (AID 1176). Also: test concentration not given here. As to conditions: P. aeruginosa PAO1 growth/biofilm, A600, 12 h; higher = more signal.
The nature of assay [6]: growth modulation of vineyard yeast isolate – strain RM11-1a, OD600, basal, 24 h, primary screen (AID 1177).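 Also: cultures grown under basal conditions with no added stressor; test concentration not given here.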 As to conditions: S. cerevisiae RM11-1a growth, OD600, 24 h; higher = more signal, called active from +8 up or from −8 down.
Assay [7] can be described thus: growth of efflux-deficient E. coli DRC39 – strain DRC39, OD650, 24 h, E. coli filamentation inducers, primary screen (AID 1178).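 Also: growth measured as culture turbidity by optical density at 650 nm; test concentration not given here.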 As to conditions: E. coli DRC39 acrAB, higher = more signal, called active from +8 up or from −8 down.
The nature of assay [8]: growth of efflux-deficient E. coli DRC39 – strain DRC39, OD650, 48 h, E. coli filamentation inducers, primary screen (AID 1179).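 Also: screen aims at cell division blockers that make cells filament.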 As to conditions: E. coli DRC39 delta-acrAB growth, higher = more signal, called active from +8 up or from −8 down.
Assay [9] can be described thus: viability profiling in RPMI8226 myeloma cells – cell-based, resazurin fluorescence, basal, 24 h, PK04 Diversity Set, profiling panel (AID 1180).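 Also: RPMI8826 multiple myeloma cell line at 5000 cells per well; test concentration not given here.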 The note with it: higher = more signal.
The target in assay [10] is E3 ubiquitin-protein ligase XIAP (Homo sapiens) (UniProt P98170). In words: small molecules binding XIAP protein – biophysical, small-molecule microarray, fluorescence 635 nm, primary screen (AID 1181).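 Also: score merges 667 nm emission and signal to noise over triplicate slides.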 The note with it: higher = more signal.
Sequence of E3 ubiquitin-protein ligase XIAP (Homo sapiens) (P98170 whole entry, looked up): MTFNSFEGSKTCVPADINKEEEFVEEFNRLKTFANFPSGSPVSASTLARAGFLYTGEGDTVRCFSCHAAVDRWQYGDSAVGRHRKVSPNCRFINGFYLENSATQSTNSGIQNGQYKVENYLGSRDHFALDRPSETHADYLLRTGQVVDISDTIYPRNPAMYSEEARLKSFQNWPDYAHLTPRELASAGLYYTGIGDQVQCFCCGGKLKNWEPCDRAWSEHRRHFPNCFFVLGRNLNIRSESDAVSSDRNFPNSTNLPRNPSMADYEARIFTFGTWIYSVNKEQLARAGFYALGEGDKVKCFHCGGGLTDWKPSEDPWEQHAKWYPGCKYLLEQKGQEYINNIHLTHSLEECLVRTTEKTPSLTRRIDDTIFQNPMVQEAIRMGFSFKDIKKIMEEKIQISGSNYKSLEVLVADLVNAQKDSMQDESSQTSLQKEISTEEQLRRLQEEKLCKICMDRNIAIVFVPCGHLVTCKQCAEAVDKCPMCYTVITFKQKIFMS

Active and inactive are the calls of the source. Unless noted, no rule for the calls is given here.

Sequence of Dihydroorotate dehydrogenase (quinone), mitochondrial (Plasmodium falciparum (isolate 3D7)) (Q08210 whole entry, looked up): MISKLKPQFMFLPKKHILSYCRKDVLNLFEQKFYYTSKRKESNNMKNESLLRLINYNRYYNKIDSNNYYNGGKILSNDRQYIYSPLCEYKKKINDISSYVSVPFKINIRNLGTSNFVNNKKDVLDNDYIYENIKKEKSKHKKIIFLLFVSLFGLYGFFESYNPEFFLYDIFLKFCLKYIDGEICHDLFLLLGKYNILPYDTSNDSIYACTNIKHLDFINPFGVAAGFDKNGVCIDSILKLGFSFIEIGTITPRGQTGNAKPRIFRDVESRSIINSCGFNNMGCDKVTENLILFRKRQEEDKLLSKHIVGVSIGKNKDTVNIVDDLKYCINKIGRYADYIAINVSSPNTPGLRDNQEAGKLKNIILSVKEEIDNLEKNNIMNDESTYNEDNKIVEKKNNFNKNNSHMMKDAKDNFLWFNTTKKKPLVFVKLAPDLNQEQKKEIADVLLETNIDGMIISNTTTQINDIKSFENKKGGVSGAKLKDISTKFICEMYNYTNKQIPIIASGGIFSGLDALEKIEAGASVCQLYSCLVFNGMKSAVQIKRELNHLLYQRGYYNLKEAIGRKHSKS

Take `[N-]=[N+]=NCc1ccccc1C[C@]1(C(=O)N2CCCCC2)N=C(c2ccc(OCCCO)cc2)O[C@H]1c1ccccc1CN=[N+]=[N-]`: the z-score in assay [1] was -0.182; in assay [2], 1.06 (inactive); in [3], -1.32 (inactive); in [5], 1.76 (inactive); in [6], 0.736 (inactive); in [7], 0.0687 (inactive). Also, the results for the z-score in assay [8] and in [9] were -0.352 (inactive) and -2.22, respectively. Moreover, the composite z-score in assay [4] is -0.266 (inactive); in assay [10] it was 0.377.
In the case of `C=C(/C(=C/C[C@@H](OC(=O)c1ccncc1)c1ccc(CO)o1)c1cnc2ccccc2c1)C(C)C`, the z-score in assay [1] is 0.0389; in assay [2], -2.58 (inactive); in assay [3], 0.558 (inactive); in [6], -0.475 (inactive); in [7] it was 1.4 (inactive); in assay [8], 0.811 (inactive). Besides, the z-score in assay [9] came out at 1.17. Besides, the composite z-score in assay [4] is -6.53 (inactive); in assay [10] it was 0.374.
`Cc1ccc(N2C(=O)c3ccccc3[C@@H](C(=O)NCC(F)(F)F)[C@@H]2c2ccc(CO)cc2)nc1`: the z-score in assay [1] was 0.129; in assay [2], -0.789 (inactive); in assay [3], 1.21 (inactive); in [5], 0.429 (inactive); in assay [6] it was -0.872 (inactive); in [7], 0.419 (inactive). Besides, the figures for the z-score in assay [8] and in [9] were 0.127 (inactive) and 0.607, respectively. The composite z-score in assay [4] was -0.417 (inactive); in assay [10], -0.227.
Consider `Cc1ccccc1C(O)C1C=CC2C(=O)N(c3ccccc3)C(=O)C2N1Nc1ccc(C#N)cc1` (centres undefined), for which the z-score is -0.709 in assay [1]; -0.257 (inactive) in [2]; 0.132 (inactive) in assay [3]; 1.26 (inactive) in assay [5]; 0.302 (inactive) in [6]; 0.493 (inactive) in [7]. The results for the z-score in [8] and in [9] were 0.0888 (inactive) and -0.0953, respectively. Besides, the results for the composite z-score in assay [4] and in assay [10] were 0.513 (inactive) and 0.198, respectively.
On to `CCCC[C@@H]1C[C@H]1[C@@H](NC(=O)c1cccs1)c1ccc(Cl)cc1`, for which the z-score in [1] was -0.513; in assay [2], 0.831 (inactive); in assay [3], -0.0593 (inactive); in assay [5], 2.82 (inactive); in assay [6] it was 0.595 (inactive); in assay [7], -0.249 (inactive). Moreover, the z-score in [8] is -0.586 (inactive); in assay [9], 0.513. In addition, the composite z-score in assay [4] was -3.8 (inactive); in assay [10] it was 0.267.
In the case of `C[N+](C)(C)CCCCNC(=O)[C@H]1C[C@H]2C(=O)NCC(=O)N2[C@H]1c1cccc(OCCO)c1`, the z-score was 0.052 in [1]; 0.167 (inactive) in assay [2]; -0.935 (inactive) in [3]; 1 (inactive) in [5]; 0.105 (inactive) in assay [6]; -0.158 (inactive) in assay [7]. Further, the z-score in assay [8] is -0.271 (inactive); in [9], -1.15. In addition, the composite z-score in assay [4] was -29.2 (active); in assay [10], 0.133.
For the compound `C=C(CCCC)/C(=C/C[C@@H](OC(=O)c1ccncc1)c1ccc(CO)o1)c1cnc2ccccc2c1`, the z-score was -0.0346 in assay [1]; -1.95 (inactive) in [2]; 0.82 (inactive) in assay [3]; 0.154 (inactive) in [5]; -0.27 (inactive) in assay [6]; 0.698 (inactive) in [7]. Moreover, the z-score is 0.29 (inactive) in assay [8] and 0.501 in assay [9]. Further, the composite z-score in assay [4] is -7.54 (inactive); in assay [10] it was 0.451.
Turning to `NC(=O)NCC#Cc1ccc2c(c1)[C@]1(C(=O)N2)[C@H](C(N)=O)[C@H]2C(=O)O[C@H](c3ccccc3)[C@H](c3ccccc3)N2[C@@H]1c1ccccc1OCCO`, the z-score in assay [1] was 0.979; in assay [2] it was -0.275 (inactive); in assay [3], 0.369 (inactive); in assay [5], 0.75 (inactive); in [6], 0.785 (inactive); in [7], 0.285 (inactive). Also, the z-score was 0.0072 (inactive) in assay [8] and 0.295 in assay [9]. Also, the composite z-score in assay [4] is -0.793 (inactive); in [10], 0.234.
With `CC(C)NC(=O)[C@@]1(Cc2ccccc2I)c2ccccc2C(=O)N(C2CCCCC2)[C@H]1c1ccc(CO)cc1`, the z-score in [1] was 0.524; in [2], -0.557 (inactive); in assay [3], 0.224 (inactive); in [5] it was 0.593 (inactive); in assay [6], 1.31 (inactive); in [7] it was 0.545 (inactive). Besides, the z-score in [8] is 0.267 (inactive); in assay [9], 0.751. Also, the composite z-score in assay [4] is -1.45 (inactive); in [10], 0.106.
Consider `COC(=O)C[C@H]1O[C@]2(C(=O)N(Cc3ccccc3)c3ccc(I)cc32)[C@@H](C)[C@@H]1[Si](C)(C)c1ccc(OC)cc1`, for which the z-score in assay [1] was -0.583; in [2] it was -2.01 (inactive); in [3], -0.146 (inactive); in assay [5], -0.435 (inactive); in assay [6] it was 0.765 (inactive); in assay [7] it was -0.493 (inactive). Besides, the z-score in assay [8] is -0.598 (inactive); in [9] it was -0.196. Further, the composite z-score in assay [4] was 0.94 (inactive); in assay [10] it was -0.211.
For the compound `NC(=O)[C@H]1[C@@H]2C(=O)O[C@@H](c3ccccc3)[C@@H](c3ccccc3)N2[C@@H](c2ccc(O)cc2)[C@]12C(=O)Nc1ccc(C#CCCO)cc12`, the z-score in [1] was -0.744; in assay [2], -0.383 (inactive); in assay [3], -0.354 (inactive); in [5] it was -0.0604 (inactive); in assay [6], -1.03 (inactive); in assay [7] it was -0.847 (inactive). Further, the values for the z-score in assay [8] and in assay [9] were -1.18 (inactive) and -0.616, respectively. The composite z-score in assay [4] is -0.25 (inactive); in assay [10], 0.135.
`CCCCCCc1nc(-c2cc(C)c(OC)c(C)c2)cc2c1[Si](C(C)C)(C(C)C)O[C@H]2c1ccccc1`: the z-score in assay [1] was 0.0796; in [2] it was 0.54 (inactive); in assay [3], 0.0808 (inactive); in [5], -0.334 (inactive); in assay [6] it was 0.315 (inactive); in [7], 0.609 (inactive). The results for the z-score in [8] and in assay [9] were 0.228 (inactive) and 0.219, respectively. Further, the figures for the composite z-score in assay [4] and in assay [10] were -0.292 (inactive) and -0.244, respectively.

The values are drawn from PubChem BioAssay.
